# In the supplement of paper PMC10981050:
# Counter-ions that a name gives are not always drawn.
# Tested on: OCI-AML2
# Assay: cell viability relative to vehicle control; higher = less cytotoxic
# Conditions: 10 µM; SRSF2 genotype: P95H/wt
# In short: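 CRISPR-edited SRSF2 P95 mutant and isogenic wild-type clones of four leukaemia lines were screened against Selleck bioactive, kinase and epigenetic probe libraries, with identity-inconsistent compounds removed. Compounds were acoustically dispensed into 384-well plates at a single 10 µM dose, with 2000 cells in 50 µL medium per well. After 48 h, supernatant was removed and CellTiter-Glo luminescence was read. Viability was expressed as percent of the on-plate DMSO vehicle control, analysed in Genedata Screener.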
row,Structure (SMILES),cell viability
1,C/C(=C\c1csc(C)n1)[C@@H]1C[C@@H]2O[C@@H]2CCC[C@H](C)[C@H](O)[C@@H](C)C(=O)C(C)(C)[C@@H](O)CC(=O)O1 [Epothilone A],7.11%
2,C[C@]12C=CC(=O)C=C1CC[C@@H]1[C@@H]2CC[C@@]2(C)[C@H]1CC[C@]2(C)O [Methandrostenolone],115%
3,C#C[C@]1(O)C=C[C@H]2[C@@H]3CCC4=CC(=O)CC[C@@H]4[C@H]3CC[C@@]21CC [Gestodene],99%
4,C/C=C\c1cc(OC)c(OC)cc1OC [Beta-Asarone],104%
5,Cc1c(N)nc(C(CC(N)=O)NCC(N)C(N)=O)nc1C(=O)NC(C(=O)NC(C)C(O)C(C)C(=O)NC(C(=O)NCCc1nc(-c2nc(C(=O)NCCC[S+](C)C)cs2)cs1)C(C)O)C(O[C@@H]1O[C@@H](CO)[C@@H](O)[C@H](O)[C@@H]1O[C@H]1O[C@H](CO)[C@@H](O)[C@H](OC(N)=O)[C@@H]1O)c1cnc[nH]1 (stereo partly specified) [Bleomycin sulfate],27%
6,Cc1cccc(C(C)c2c[nH]cn2)c1C (stereo unspecified) [Medetomidine HCl],97%
7,CCC1(c2ccc(N)cc2)CCC(=O)NC1=O (stereo unspecified) [Aminoglutethimide (Cytadren)],107%
8,COc1cc2c(cc1O)CC1NCCc3cc(OC)c(O)c-2c31 (stereo unspecified) [Norisoboldine],103%
9,Cc1cccc(Cc2c[nH]cn2)c1C [Detomidine HCl],110%
10,COC1=C[C@@H]2[C@@H]3Cc4ccc(OC)c(O)c4[C@]2(CCN3C)CC1=O [Sinomenine hydrochloride],103%
11,CC(C)=CCCC(C)(O)C1CCC2(C)C1C(O)CC1C3(C)CCC(O)C(C)(C)C3C(OC3OC(CO)C(O)C(O)C3O)CC12C [(20R)-Ginsenoside Rh1],107%
12,CN(C)C(=O)Oc1ccc[n+](C)c1 [Pyridostigmine Bromide (Mestinon)],93.2%
13,C=CC1CN2CCC1CC2C(O)c1ccnc2ccccc12 (stereo unspecified) [Cinchonine.cdx],120%
14,CC[C@@H]1CN2CC[C@@]3(C(=O)Nc4ccccc43)[C@@H]2C[C@@H]1/C(=C\OC)C(=O)OC [Corynoxine],92.9%
15,C[C@@]12C[C@@H](c3ccoc3)OC(=O)[C@@H]1CC[C@]1(C)[C@H]2[C@@H]2C=C[C@@]1(O)C(=O)O2 [Columbin],104%
16,Nc1nc(N)nc(N)n1 [Melamine],95.2%

row,Structure (SMILES),cell viability
1,O=C(/C=C/c1ccccc1)OC[C@H]1O[C@@H](O[C@@H]2OC=C[C@H]3[C@H](O)[C@@H]4O[C@]4(CO)[C@@H]23)[C@H](O)[C@@H](O)[C@@H]1O [Picroside I],104%
2,Cc1cccc(C)c1NC1=NCCCS1 [Xylazine HCl],89.1%
3,c1ccc2c(c1)[I+]c1ccccc1-2 [Diphenyleneiodonium chloride (DPI)],11.4%
4,CC(=O)OC12COC1CC(O)C1(C)C(=O)C(O)C3=C(C)C(O)CC(O)(C(OC(=O)c4ccccc4)C21)C3(C)C (stereo unspecified) [10-DAB (10-Deacetylbaccatin)],105%
5,COC(=O)C[C@](O)(CCC(C)(C)O)C(=O)O[C@@H]1C(OC)=C[C@]23CCCN2CCc2cc4c(cc2[C@H]13)OCO4 [Harringtonine],5.78%
6,c1c2c(cc3c1OCO3)-c1cc3ccc4c(c3c[n+]1CC2)OCO4 [Coptisine chloride],84.5%
7,O=S(=O)(CC1CS1)c1ccc(Oc2ccccc2)cc1 (stereo unspecified),14.9%
8,CC(NC(C)(C)C)C(=O)c1cccc(Cl)c1 (stereo unspecified) [Amfebutamone (Bupropion) HCl],93.1%
9,O=C1CCC[C@@H]2[C@H]3CCCN4CCC[C@@H](CN12)[C@@H]34 [Matrine ((+)-Matrine)],106%
10,C=C[C@H]1CN2CC[C@H]1C[C@H]2[C@H](O)c1ccnc2ccccc12 [Cinchonidine],95.2%
11,Cn1cc(C2=C(c3cn(C4CCN(Cc5ccccn5)CC4)c4ccccc34)C(=O)NC2=O)c2ccccc21,110%
12,O=C(O)CNC(=O)c1c(O)c2ccccc2n(Cc2ccccc2)c1=O,103%
13,O=c1[nH]c2ccc(Cl)cc2c(N[C@@H]2CN3CCC2CC3)c1-c1nc2ccccc2[nH]1,0.04%
14,"NCC(O)c1ccc(O)cc1 (racemic) [(+,-)-Octopamine HCl]",93.1%
15,C=C1[C@H]2C[C@@]3([C@@H]1O)[C@@H](CC2=O)[C@]12[C@@H]4C[C@H]3[C@H]1N(CC)C[C@]4(C)CC[C@@H]2O [Songorine],103%
